# PHOSPHO1 block: blocks human PHOSPHO1 phosphatase activity; recombinant PHOSPHO1, absorbance phosphatase assay; inhibition, % at 13.3 µM; hit rate 1.1% among 290,000; in the data active means inhibition above about 60%
# Target sequence (Q8TCT1 whole entry, looked up): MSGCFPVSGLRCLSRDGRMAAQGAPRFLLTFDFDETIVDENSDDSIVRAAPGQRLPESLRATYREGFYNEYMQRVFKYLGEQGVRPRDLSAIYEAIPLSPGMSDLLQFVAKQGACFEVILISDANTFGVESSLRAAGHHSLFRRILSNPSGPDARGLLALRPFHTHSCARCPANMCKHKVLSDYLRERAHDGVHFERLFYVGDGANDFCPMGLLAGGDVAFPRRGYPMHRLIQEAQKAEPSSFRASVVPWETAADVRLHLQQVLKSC
# H9c2 protect: myocardial damage modulation in H9c2 cells; H9c2 cardiomyocytes, H2O2 injury protection, ATPLite, 2 h; protection from H2O2 cell death, % at 20 µM; hit rate 0.63% among 360,000;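 active means compounds giving at least 50% protection of heart cells from peroxide-induced death in the single-dose screen, raw or plate-pattern-corrected value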;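 further: 0% = DMSO wells with peroxide and 100% = DMSO wells without peroxide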
# PfM18AAP inh: blocks P. falciparum M18 aspartyl aminopeptidase; inhibition, % at 7.35 µM; recombinant PfM18AAP, H-Glu-NHMec fluorogenic cleavage; hit rate 1.2% among 290,000;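 active means inhibition above the campaign mean inhibition over all tested compounds plus 3 SD, cut at about 28% in these data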;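 further: 0% = plate median of test compound wells and 100% = 2 mM ZnCl2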
# PfG6PD inh: PfG6PD (Plasmodium falciparum) enzyme inhibition | PfGluPho enzyme, NADPH resazurin-diaphorase fluorescence | inhibition, % at 20 µM | hit rate 0.78% among 350,000;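 active means inhibition reaching at least a set limit at 20 µM in the primary screen, cut at about 59% in these data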;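 further: 0% = DMSO wells with substrate and 100% = DMSO wells lacking glucose-6-phosphate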
# ALR inh: inhibitors of human sulfhydryl oxidase ALR. purified ALR, DTT oxidation, H2O2 HRP-luminol luminescence. hit rate 3.8% among 290,000. P55789. inhibition, % (test concentration not listed);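 active means mean replicate inhibition above about 79%, with every replicate also reaching it, limit read from the data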
# Target sequence (P55789 whole entry, looked up): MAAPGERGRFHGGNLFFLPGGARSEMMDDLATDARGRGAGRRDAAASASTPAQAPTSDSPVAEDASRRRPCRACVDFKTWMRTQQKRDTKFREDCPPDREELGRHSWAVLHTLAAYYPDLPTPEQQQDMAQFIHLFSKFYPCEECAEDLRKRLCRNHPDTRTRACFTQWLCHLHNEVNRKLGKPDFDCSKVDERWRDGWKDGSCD
# * marks the source's active call; other numbers are inactive results; ? = inconclusive; . = no result given. Compounds with a hit are over-represented: about 5.6% of the library has one in this group of screens.
SMILES,PHOSPHO1 block,H9c2 protect,PfM18AAP inh,PfG6PD inh,ALR inh
Cc1cccc(NC(=O)c2cccc(S(=O)(=O)N(C)c3ccccc3)c2)n1,.,4,.,14,.
CCOC(=O)c1c(N)sc2c1CCS(=O)(=O)C2,79*,1,7,25,.
CCOc1ccc(-n2cc(-c3ccccc3)c3c(=S)nc[nH]c32)cc1,-13,52*,1,13,-2
Cc1cc(C)c2ccc(/C=N/O)nc2c1O,8,3,5,8,4
O=C1OC(c2ccccc2)/C(=C(/O)c2ccc(Cl)cc2)C1=O (stereo unspecified),11,5,12,-41,98*
O=C(c1ccccc1)c1cccn1CC(=O)N1CCN(C2CCCCC2)CC1,45,2,4,-1,-10
COc1cccc(C(O)c2nc(-c3cc(F)cc(F)c3)cs2)c1 (stereo unspecified),.,-18,.,.,.
CCCCC(=O)Nc1ccc2c(c1)nc(CCN1CCN(C)CC1)n2C,36,-2,-4,-16,-8
CCCC(=O)Nc1c(C(=O)OCC)[nH]c2ccccc12,34,-6,4,12,-4
COc1ccc(NC(=O)CSc2nnc(Cc3cccs3)n2C)cc1,.,2,.,5,-11
Cc1ccc(-c2nnc(SCC(=O)CC(=O)Nc3ccccc3)n2C)cc1,-8,2,2,-14,.
CCOc1cnn(-c2ccccc2)c(=O)c1Cl,36,-5,-3,-4,96*
O=c1c2ccccc2[nH]c(=S)n1CCCN1CCOCC1,16,7,17,7,87*
Cc1oc(-c2ccc(Cl)cc2)nc1CS(=O)CC(=O)NCCCN1CCN(Cc2ccccc2)CC1 (stereo unspecified),24,-9,-8,-3,?
COc1cc(Cn2cnnn2)ccc1O,34,3,9,-6,81*
CCOC(=O)C1(CCc2ccccc2)CCN(C(=O)Cc2nonc2C)CC1,-20,0,2,-16,100*
CCOC(=O)Cc1csc(NC(=O)c2sc3nc4ccc(C)cc4cc3c2N)n1,32,22,5,8,99*
CCOC(=O)Cc1cc(=O)c2c(=O)n(-c3ccccc3)[nH]c2[nH]1,22,3,18,-16,78*
CC(=O)Nc1ccc(S(=O)(=O)N2CCNC(=O)C2)cc1,.,0,.,12,-3
N#Cc1c(NC(=O)CSc2ncn[nH]2)sc2c1CCCC2,13,-33,28,-3,.
CC(C)(C)NC(=S)N/N=C/c1cccnc1,32,11,-7,9,11
CN(C1CCCCC1)S(=O)(=O)c1cccc(C#N)c1,6,-2,5,-27,2
Clc1ccc(COn2c(-c3ccc(Cl)cc3)nc3ccccc32)cc1,-3,-11,-14,31,-7
Cc1noc(C)c1NC(=O)N(C)C[C@H]1Oc2ccc(NC(=O)c3ccncc3)cc2C(=O)N([C@H](C)CO)C[C@@H]1C,.,6,.,46,.
Cc1ccc(Nc2nc(-c3cccnc3)nc3ccccc23)cc1,24,21,4,28,.
SMILES,PHOSPHO1 block,H9c2 protect,PfM18AAP inh,PfG6PD inh,ALR inh
O=C(CC1CCCCC1)NCCS(=O)(=O)N1CCN(c2ccccc2)CC1,.,0,.,-7,-1
CCCCc1nc2sc3c(c2c(=O)[nH]1)CCC3,-2,70*,-1,-11,-7
CC(C)c1nc(=S)n(-c2ccccc2)[nH]1,-23,2,10,38,90*
CC(=O)Nc1ccc(NC(=O)CCCc2ccccc2)cc1,19,-6,1,1,-1
O=C(N/N=C/c1cccc(Oc2ccccc2)c1)c1ccncc1,4,-6,0,11,-2
CCn1cc(C(=O)N[C@H](C(=O)NCCN2CCOCC2)C(C)C)c(=O)c2cc3c(cc21)OCO3,27,3,-3,1,8
Cc1cc(=O)[nH]c2cc(O)ccc12,-2,-1,0,-4,28
Cc1ccc(C(=O)Nc2ccccc2N2CCCC2)cc1S(=O)(=O)N1CCOCC1,.,10,.,0,98*
CCN(CC)c1ccc(NC(=O)CN2CCN(S(=O)(=O)c3cc(Cl)ccc3OC)CC2)cc1,93*,-4,-10,18,.
Cc1cccc(NC(=O)c2nc[nH]c2C(=O)NCCCCCCNC(=O)c2[nH]cnc2C(=O)Nc2cccc(C)c2)c1,.,95*,.,3,-7
CCOc1ccc(N2C(=O)C(Cl)=C(Nc3ccccc3O)C2=O)cc1,55,-8,33*,33,57
CCc1ccc(OCC(=O)NNC(=O)C2CCC2)cc1,.,8,.,7,1
O=C(Cn1cc(COc2ccc3ccccc3c2)nn1)NS(=O)(=O)c1cccc(OC(F)F)c1,.,4,.,.,.
CC1Cc2nc(SCC(=O)OCc3ccccc3)n(C)c(=O)c2S1 (stereo unspecified),-21,-4,5,25,99*
Cn1nc(-c2ccc(Cl)cc2)c2cc(C(=O)NCCCN3CCCC3)sc21,-7,4,0,-1,94*
O=C(NCc1cccnc1)c1cc(C2CCCCN2S(=O)(=O)c2cccs2)on1 (stereo unspecified),.,1,.,.,.
CCOc1cc(/C=N/NC(=O)C(OC)c2ccccc2)ccc1O (stereo unspecified),-21,-3,3,-17,100*
CN(CCc1ccccn1)C(=O)CCC1CCCN(C(=O)c2ccsc2)C1 (stereo unspecified),61*,-2,0,-11,-4
CC1c2ccccc2N(NC(=O)Cc2ccccc2)C1C (stereo unspecified),58,5,-16,10,29
COC(=O)c1c(NC(=O)Cc2ccccc2)sc2c1CC(C)(C)NC2(C)C,10,16,29*,42,0
COc1cccc(C(=O)Nc2c(C(N)=O)oc3ccccc23)c1,-6,111*,-4,37,48
CCC(C)c1ccccc1NC(=S)NC(=O)c1ccco1 (stereo unspecified),18,-8,4,27,4
O=C(O)c1ccc(CSc2nc3c(c(=O)[nH]2)CCC3)cc1,.,3,.,.,.
COc1cc(/C=N/NC(=O)C(C)Nc2n[nH]c(=O)[nH]c2=O)ccc1O (stereo unspecified),-2,-2,9,-1,99*
CCN1/C(=C2\SC(=S)N(Cc3ccccc3)C2=O)Sc2ccccc21,-1,-1,4,-19,.
SMILES,PHOSPHO1 block,H9c2 protect,PfM18AAP inh,PfG6PD inh,ALR inh
COc1cc(/C=C(\C#N)C(=O)Nc2ccccc2)ccc1OCCN1CCOCC1,36,54*,-3,-1,6
CC(C)Cn1c(/C=C/c2ccco2)nc2ccccc21,8,0,6,8,97*
O=C(c1cc(C(=O)c2ccco2)cc(C(=O)c2ccco2)c1)c1ccco1,14,10,-12,-5,97*
CC(=O)Nc1ccc(S(=O)(=O)NNC(=O)c2cccc([N+](=O)[O-])c2)cc1,24,12,15,-7,8
COc1ccc(C(=O)NN/C=C/C(=O)c2ccc(Br)cc2)cc1,.,58*,.,-13,.
Cc1noc(C)c1COC(=O)c1ccc2c(c1)S(=O)(=O)c1ccccc1C2=O,82*,20,4,-6,-10
COc1cccc(N2CCN(C(=O)c3cc(C)oc3C)CC2)c1,.,5,.,4,90*
CCc1ccc(NC(=O)CSc2nnc(C)c(=O)n2N)cc1,33,1,-4,-2,99*

# From PubChem
